Source: PubChem
PGC1a acetyl inh: modulators of PGC1a acetylation; U2OS PGC1a acetylation, AlphaScreen anti-acetyl-lysine; with virally co-expressed GCN5 acetyltransferase; 0.17% of 350,000 active; AID 651687; inhibition, % at 15.6 µM;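 active means every replicate shows inhibition of at least 40%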
EWS-Fli block: inhibitors of EWS/Fli oncoprotein transcriptional activity | A673 NR0B1-luciferase reporter, viability-normalised | AID 651661 | inhibition, % at 12.6 µM | 0.67% of 350,000 active;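 active means mean inhibition of at least 50% after viability correction, with every replicate also passing that limit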;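 further: firefly luciferase signal divided by Alamar Blue viability fluorescence both relative to DMSO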
GSIS activator: primary screen for activators of insulin secretion dependent on glucose, INS-1E cells, GLuc reporter luminescence | INS-1E GLuc reporter insulin secretion, 2-3 h | activation, % at 16.6 µM | 0.61% of 370,000 active | AID 743287;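 active means lowest replicate activation of at least 40%, so every replicate reaches that level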
PAX8 inh HTS: PAX8 transcriptional activity inhibition; RMG-I TPO-luciferase reporter, SteadyGlo, 24 h; inhibition, % at 12.6 µM; 1.2% of 360,000 active;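 active means mean replicate inhibition at least 60% with every replicate also reaching 60%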;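 further: luciferase light reporting Pax8 driven TPO promoter activity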
F508del corr: CFTR F508del correction in bronchial cells; CFBE cells, YFP halide quenching; stimulated with forskolin plus potentiator P3; % fluorescence drop versus neutral controls; activity (quench increase), % at 7.58 µM; 0.36% of 350,000 active; AID 720511;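 active means mean added fluorescence quench of at least 8% versus neutral control, with both replicates also reaching 8%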;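 further: cells transiently co-express mutant CFTR-F508del with the halide-sensitive YFP; corrector assay measuring rescue of mutant channel to the surface after 24 h compound exposure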
HIV Env fusion: inhibitors of HIV Env-mediated cell fusion. HeLa-JRFL Env/CEM21 cell fusion, luciferase. inhibition, % at 12.3 µM. 1.1% of 360,000 active. AID 651610;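 active means mean replicate inhibition score of at least 50 and every replicate individually at or above 50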
Each line names hits and unclear results; the compound was inactive in the other large screens; [ ] = remark or other dose. Sampled rows, rich in hits. Any-hit rate of the full collection: about 2.7%.

CN1C(=O)C2(c3ccccc31)N(C)CC(c1ccccc1)C21SC(=S)N(Cc2ccco2)C1=O (stereo not given)	HIV Env fusion 80 (no result: EWS-Fli block, PAX8 inh HTS, F508del corr)
C/C(=N\NC(=O)c1ccccc1-n1cccc1)c1ccccn1	PAX8 inh HTS 70.5 (no result: PGC1a acetyl inh)
Cc1ccccc1OCC(=O)OCC(=O)N1CCCc2ccccc21	none
COc1ccc(C#Cc2cnc3c(c2)C(=O)N([C@H](C)CO)C[C@H](C)[C@H](CN(C)S(=O)(=O)c2ccc(C#N)cc2)O3)cc1OC	none (no result: PAX8 inh HTS, HIV Env fusion)
COc1ccc(S(=O)(=O)N2C[C@H](O)COC[C@H]3O[C@H](CC(=O)N(C)C)CC[C@@H]32)cc1	none
CCOC(=O)c1sc2nc(C)nc(NCc3ccccc3OC)c2c1C	PGC1a acetyl inh 63
COc1ccc(-c2c[n+](CC(=O)OC3CC(C)CCC3C(C)C)c3n2CCC3)cc1 (stereo not given)	PAX8 inh HTS 91.3, HIV Env fusion 60.2
COc1ccc(S(=O)(=O)Nc2ccc3c(c2)C(=O)N([C@@H](C)CO)C[C@H](C)[C@H](CN(C)C(=O)Nc2ccc(C(F)(F)F)cc2)OCCCC[C@@H](C)O3)cc1	none
NCC[C@H]1CC[C@@H](NC(=O)C2CC2)[C@H](CO)O1	none (no result: PAX8 inh HTS, HIV Env fusion)
COc1cccc(-c2c(-c3cc(OC)cc(OC)c3)n(C)c3ccc(-c4cnc(N5CCOCC5)nc4)cc23)c1	PAX8 inh HTS 84.0
C[C@@H]1CCCCO[C@@H](CN(C)C(=O)Nc2cccc3ccccc23)[C@H](C)CN([C@H](C)CO)C(=O)c2cc(NC(=O)CCC(F)(F)F)ccc2O1	PAX8 inh HTS 67.0
O=[N+]([O-])c1cccc(-c2nnc(-c3ccccc3)o2)c1	none
COc1ccccc1-c1cn(CC[C@H]2CC[C@@H](NC(=O)Cc3ccccn3)[C@H](CO)O2)nn1	none
C/C(=N\NC(=O)c1ccc(F)cc1)c1ccccn1	PAX8 inh HTS 62.5 (no result: PGC1a acetyl inh)
Cc1ccc(NS(=O)(=O)c2cc(C(=O)N(C)C3CCN(C)CC3)ccc2Cl)cc1Cl	HIV Env fusion 75.1
CCCSc1ccc(-c2nn(-c3ccccc3)cc2/C=C(/C#N)C(=O)NCCCOC)cc1	GSIS activator 49.9
O=C(/C=C/c1ccc([N+](=O)[O-])cc1)NCCOc1ccc(F)cc1	none (no result: PGC1a acetyl inh)
C[C@@H]1CN([C@H](C)CO)C(=O)c2cc(-c3ccc(C#N)cc3)cnc2O[C@H]1CN(C)C(=O)CN(C)C	none (no result: PAX8 inh HTS)
Fc1ccccc1/C=N/NC(=S)Nc1ccc(Cl)cc1Cl	F508del corr 12 (no result: PGC1a acetyl inh)
CCC(C)(C)NC(=O)c1ccccc1Oc1ccccc1	none (no result: PGC1a acetyl inh)
CCS(=O)(=O)N1CCC2(CC1)CN(C(=O)CN1CCOCC1)[C@@H](CO)c1c2c2ccc(OC)cc2n1C	none (no result: PAX8 inh HTS, HIV Env fusion)
C/C(=N\NC(=O)C1CC1)c1cccs1	none (no result: EWS-Fli block, F508del corr)
C[C@@]12CC(=O)NC1N(C(=O)c1cccc(C(F)(F)F)c1)C(c1ccccc1O)C2 (stereo not given in full)	HIV Env fusion 105.0 (no result: EWS-Fli block, GSIS activator, F508del corr)
Cc1ccc(S(=O)(=O)N(C)C[C@H]2OCCCC[C@H](C)Oc3ccc(NS(=O)(=O)c4ccc(Cl)cc4)cc3C(=O)N([C@H](C)CO)C[C@@H]2C)cc1	PAX8 inh HTS 81.5
COc1ccc(C(=O)NCC(=O)OCC(=O)NC(=O)NC2CCCCC2)cc1OC	none (no result: EWS-Fli block, GSIS activator, PAX8 inh HTS, F508del corr, HIV Env fusion)
COCC(=O)N1CCCCN2[C@H](C1)[C@@H](c1ccc(-c3ccc(C)cc3)cc1)[C@@H]2CO	PAX8 inh HTS 115 (no result: HIV Env fusion)
NC(=O)[C@@H]1[C@H]2C(=O)O[C@H](c3ccccc3)[C@H](c3ccccc3)N2[C@H](c2ccccc2OCCO)[C@@]12C(=O)Nc1ccccc12	PAX8 inh HTS 84 (no result: GSIS activator)
CC(=O)N1CCN(C(=S)NCc2ccccc2)CC1	GSIS activator 58 (no result: PGC1a acetyl inh, EWS-Fli block, F508del corr)
Cc1nn(C2CCS(=O)(=O)C2)c(Cl)c1/C=C/C(=O)OCC(=O)c1c[nH]c2ccccc12 (stereo not given)	none (no result: PGC1a acetyl inh)
N#Cc1c(N)[nH]c2ccc(Sc3ccccc3)cc12	EWS-Fli block 61 (no result: GSIS activator)
C[C@@H]1CN([C@H](C)CO)C(=O)c2cc(NC(=O)Nc3cccc4ccccc34)ccc2O[C@@H](C)CCCCO[C@@H]1CN(C)C(=O)c1ccccc1	none (no result: PAX8 inh HTS)
O=C(NCC[C@H]1CC[C@H](NC(=O)c2cnccn2)[C@@H](CO)O1)Nc1ccc(Cl)cc1	none
O=C(NCC1CCCO1)C(=Cc1cccc([N+](=O)[O-])c1)C(=O)NCC1CCCO1 (stereo not given)	PAX8 inh HTS 98 (no result: PGC1a acetyl inh)
O=C(NC1CCCCC1)C(c1ccc(F)cc1)N(Cc1ccco1)C(=O)Cn1nnc2ccccc21 (stereo not given)	none (no result: EWS-Fli block, GSIS activator, PAX8 inh HTS, F508del corr)
COc1cccc(S(=O)(=O)N(C)C[C@@H]2Oc3cc(C#CCC(C)C)ccc3S(=O)(=O)N([C@@H](C)CO)C[C@@H]2C)c1	HIV Env fusion 85.2[16.7 µM] (no result: PAX8 inh HTS)
CC(=O)Nc1cccc(-c2ccnc3c2CC(C(=O)NCCc2ccccc2)O3)c1 (stereo not given)	EWS-Fli block 55 (no result: PGC1a acetyl inh)
COc1ccc(Oc2ccc(/C=C/C(=O)c3ccc(O)cc3)cc2[N+](=O)[O-])cc1	EWS-Fli block 74.6 (no result: PGC1a acetyl inh, F508del corr)
C[C@@H]1CN([C@H](C)CO)C(=O)c2cc(NC(=O)Nc3ccc(F)cc3)ccc2O[C@H]1CN(C)Cc1ccc(-c2ccccc2)cc1	none (no result: PAX8 inh HTS)
C[C@@H]1CN([C@@H](C)CO)C(=O)CCCn2cc(nn2)CO[C@@H]1CN(C)S(=O)(=O)c1ccc(-c2ccccc2)cc1	none (no result: HIV Env fusion)
O=C1Nc2ccc(Br)cc2/C1=N\N=C\C1=C(N2CCOCC2)C(=C/c2ccccc2)/CC1	none
C[C@H](CO)N1C[C@H](C)[C@@H](CN(C)C(=O)Nc2cccc3ccccc23)OCCCC[C@H](C)Oc2ccc(NC(=O)c3ccncc3)cc2C1=O	PAX8 inh HTS 81.7
CCCC(=O)Nc1ccc2c(c1)C(=O)N(C)[C@H]1CC[C@@H](CC(=O)NCCc3ccccc3)O[C@@H]1CO2	none (no result: HIV Env fusion)
CS(=O)(=O)Nc1ccc2c(c1)[C@H]1C[C@H](CC(=O)NCc3ccccc3)O[C@H](CO)[C@H]1O2	none (no result: PGC1a acetyl inh, HIV Env fusion)
N=c1oc2ccccc2cc1C(=O)Nc1ccc(F)cc1	none
O=c1[nH]cnc2nc(-c3ccccc3)c(-c3ccccc3)nc12	none (no result: EWS-Fli block, GSIS activator, F508del corr)
CCN1CC(=O)N2[C@@H](CO)[C@H](c3ccc(Br)cc3)[C@@H]2C1	none (no result: PAX8 inh HTS, HIV Env fusion)
O=C(C[C@@H]1C[C@@H]2c3cc(NC(=O)c4ccc5c(c4)OCO5)ccc3O[C@@H]2[C@@H](CO)O1)NCc1ccc(Oc2ccccc2)cc1	EWS-Fli block inconclusive, HIV Env fusion 71[16.7 µM]
Cc1ccc2nc(N/N=C/c3ccccc3C#N)nc(-c3ccccc3)c2c1	GSIS activator 48 (no result: PAX8 inh HTS, HIV Env fusion)
Cc1noc(C)c1S(=O)(=O)Nc1ccc2c(c1)CC(=O)N([C@H](C)CO)C[C@@H](C)[C@H](CN(C)C(=O)Nc1ccc(F)cc1)O2	none
CCOC(=O)c1csc(NC(=O)CCS(=O)(=O)c2ccc(Cl)cc2)n1	PAX8 inh HTS 84.0
C=CCNC(=O)[C@@H]1[C@H]2C(=O)O[C@H](c3ccccc3)[C@H](c3ccccc3)N2[C@H](c2ccccc2OCCO)[C@@]12C(=O)N(C(=O)OCCOC)c1ccc(C#CCC(C(=O)OC)C(=O)OC)cc12	EWS-Fli block 58.5, PAX8 inh HTS 103.6 (no result: PGC1a acetyl inh, GSIS activator)
CC(C)(C)N1C(=O)[C@H]2[C@@H](c3ccc(Br)cc3)N3C(=O)N(c4ccccc4)C(=O)[C@@]3(Cc3ccccc3)[C@H]2C1=O	HIV Env fusion 67.5 (no result: PGC1a acetyl inh)
C=C1SC(=Nc2c(C)cccc2Cl)N(C(=O)c2sc3ccccc3c2Cl)C12CCCCC2	GSIS activator 135 (no result: PGC1a acetyl inh)
